Drawing on PubChem BioAssay AID504329 (Southern Research Specialized Biocontainment Screening …, 2011), this text covers inhibition for 85 molecules.

SMILES strings stand for the structures. Where “and” joins values, the source holds several entries; their conditions need not be identical. Equal entries are not always repeated. Out of some 340,000 compounds screened, about 1,000 (0.29%) were called active. These entries were drawn from the full list. Entries with a potency or affinity are not part of this list. Values without a mark were called inactive. Cut-off read from the data, not from the text of the source: inconclusive = inhibition above about 27% without an active follow-up result; inactive = below that.

This test can be described thus: H1N1 influenza NS1A inhibitors, functional cell based assay (AID 504329). To be noted: percent inhibition, at 12.5 µM, hits give high values.
With `O=C(Nc1cc([N+](=O)[O-])c2[nH]c(=O)c3ccccc3c2c1)C(F)(F)F`, the inhibition (as a rule, the change of the read-out against control, counted positive when it falls) is 1.69%. The figure for `c1ccc(CN2CCC(CNc3ncnc4ccccc34)C2)cc1` (stereo not given) is -2.71%. The figure for `CC1(c2ccccc2)NC(=O)N(CC(=O)Nc2nc(-c3ccccn3)cs2)C1=O` (stereo not given) is 17.7%. The figure for `O=C(Nc1nc(-c2ccccn2)cs1)C1CC1` is 15.6%; for `O=C(CN1C(=O)CCC1=O)Nc1nc(-c2ccc3ccccc3c2)cs1` it is -4.5%. Consider `O=C(CN1C(=O)C2CCCCC2C1=O)Nc1nc(-c2ccc(F)cc2)cs1` (stereo not given), for which the inhibition was -0.75%. The figure for `O=C(Nc1nc(-c2ccccn2)cs1)C1CCCC1` is -0.49%; for `O=C(CC1CC2CCC1C2)Nc1nc(-c2ccccn2)cs1` (stereo not given) it is -17.9%.

As to `O=C(CN1C(=O)CCC1=O)Nc1nc(-c2cccs2)cs1`, the inhibition was -13.6%. The figure for `O=C(CCN1C(=O)C2CCCCC2C1=O)Nc1nc(-c2ccccc2)cs1` (stereo not given) is 12.8%; for `N#Cc1cc(-c2cccc(Cl)c2)c[nH]c1=O` it is 3.18%; for `Cc1ccc(C(=O)Nc2cccc(C(=O)NCc3ccco3)c2)cc1` it is 0.66%.

As for `COc1ccc(C(=O)NCCSCc2cccc(Cl)c2)cc1OC`, the inhibition is -9.42%. The figure for `O=C(CCN1CCN(c2ccc(F)cc2)CC1)Nc1ccc(F)cc1` is 8.96%; for `CC(C)(C)c1cc(C(=O)N2CCc3ccccc32)ccn1` it is -21.7%. `CC(=O)Nc1sc(C)c(C)c1C(=O)OCC(=O)NC(C)c1ccccc1` (stereo not given): the inhibition is -5.54%. The figure for `Cc1ccc(S(=O)(=O)Nc2nc3ccccc3nc2NCC2CCCO2)cc1C` (stereo not given) is -0.91%; for `O=C1CC(c2ccc(O)cc2)Oc2cc(O)ccc21` (stereo not given) it is -6.8%; for `O=C(COc1ccccc1)N[C@@H]1c2ccccc2CC[C@H]1OCc1ccccc1` it is -3.28%. The figure for `COc1ccc(C(CCN2CCCC(C)C2)c2c(OC)cc(OC)c3c(-c4ccccc4)cc(=O)oc23)cc1` (stereo not given) is 10.3%; for `CCN(CC)CCC(c1cc(OC)c(OC)c(OC)c1)c1c(OC)cc(OC)c2c(-c3ccccc3)cc(=O)oc12` (stereo not given) it is -1.61%; for `COc1cc(OC)c2c(-c3ccccc3)cc(=O)oc2c1C(CCN1CCCC(C)C1)c1ccc2c(c1)OCO2` (stereo not given) it is 17.6%. The figure for `CCN(CC)CCC(c1ccc2c(c1)OCO2)c1c(OC)cc(OC)c2c(-c3ccccc3)cc(=O)oc12` (stereo not given) is 15.2%; for `COc1ccc(C(CCN2CCCCC2)c2c(OC)cc(OC)c3c(-c4ccccc4)cc(=O)oc23)cc1` (stereo not given) it is 3.17%. `COc1cc(OC)c2c(-c3ccccc3)cc(=O)oc2c1C(CCN1CCOCC1)c1ccc(N(C)C)cc1` (stereo not given): the inhibition is 9.77%. The figure for `O=C(NCCc1ccccn1)c1ccc(NS(=O)(=O)c2ccc(F)cc2)cc1` is -1.36%. The figure for `COc1cccc(OCC(=O)NNC(=O)c2ccc3ccccc3c2O)c1` is 3.46%; for `CS(=O)(=O)N1N=C(c2ccco2)CC1c1ccco1` (stereo not given) it is 0.65%; for `CC(NC(=O)CN(c1cccc(C(F)(F)F)c1)S(=O)(=O)c1ccc(Cl)c([N+](=O)[O-])c1)c1ccccc1` (stereo not given) it is -1.19%.

As for `N#Cc1ccc(C(=O)Nc2cccc3ccccc23)c(F)c1`, the inhibition was 4.06%. Consider `CN1C(N)=NC(=O)/C1=C/c1ccc(OC(F)(F)F)cc1`, for which the inhibition is -2.53%. The figure for `CCOC(=O)c1ccccc1NC(=O)CN(c1ccccc1OCC)S(C)(=O)=O` is 0.08%; for `Cc1ccc(NC(=O)C2CCN(S(=O)(=O)c3ccc(C(C)(C)C)cc3)CC2)cc1S(=O)(=O)N1CCOCC1` it is -3.38%.

With `CCCN(CCC)S(=O)(=O)c1ccc(NS(C)(=O)=O)cc1`, the inhibition was -0.06%. Turning to `COC(=O)c1ccccc1NC(=O)c1cccs1`, the inhibition is 11.6%.

Turning to `COC(=O)c1cccc(NS(=O)(=O)c2cccs2)c1C`, the inhibition was 1.41%. `Cc1ccc(Cl)cc1NC1=C/C(=N\S(=O)(=O)c2cccs2)c2ccccc2C1=O`: the inhibition was 17.4% and 16.6%.

For `Cc1ccccc1NC1=C/C(=N\S(=O)(=O)c2ccc(C(=O)O)cc2)c2ccccc2C1=O`, the inhibition is 4.65%. Turning to `COC(=O)c1cc(NS(=O)(=O)c2cccs2)cc(NS(=O)(=O)c2cccs2)c1`, the inhibition is -13.7%. The figure for `O=C(O)c1ccc(S(=O)(=O)/N=C2\C=C(Nc3ccccc3F)C(=O)c3ccccc32)cc1` is 14.7%; for `COc1ccccc1S(=O)(=O)Cc1ccc(C(=O)N2CCN(c3ccc(C)cc3)C(C)C2)o1` (stereo not given) it is 9.7%; for `CC(C)COC(=O)c1ccccc1C(=O)OCC(C)C` it is 2.41%. In the case of `COC(=O)c1ccc2c(c1O)C(=O)c1ccccc1C2=O`, the inhibition was 4.41%.

With `CCN(CC)c1ccc(O)c(C=Nc2ccc(C)c(C)c2)c1`, the inhibition was -19.5%. On to `COc1ccc2c(O)c(-c3c(C)cc(C)cc3C)c(=O)[nH]c2c1`, for which the inhibition was 10.4%. The figure for `COc1ccc(/C=C(/NC(=O)c2ccco2)C(=O)Nc2ccc(C(=O)O)cc2)cc1` is -7.59%; for `O=C(O)c1ccc(N2CCc3ccccc32)c([N+](=O)[O-])c1` it is 4.7%.

With `COC(CNC(=O)c1ccc(N2CCc3ccccc32)c([N+](=O)[O-])c1)OC`, the inhibition is 10.7%. The figure for `COCC(COS(N)(=O)=O)C(C)C` (stereo not given) is 9.46%. The figure for `CCc1nc(N2CCN(C(=O)c3ccccc3)CC2)c2c3c(sc2n1)CCCC3` is 2.27%; for `Cc1c2ccccc2cc[n+]1CCCS(=O)(=O)[O-]` it is 5.16%. The figure for `CCOc1ccc(C(=O)Nc2ncn[nH]2)cc1` is -3.3%. Take `COc1cc(NCc2ccccc2)c2ncn(C(C)C)c2c1`: the inhibition is 0.83%. The figure for `CCC(CO)Oc1cc(NCc2ccccc2)c2ncn(C(C)C)c2c1` (stereo not given) is 3.05%; for `Cc1ccc2c(c1)c(N=Nc1cccc(C(=O)O)c1)c(O)n2C` it is -0.45%. The figure for `CC(=O)Nc1nonc1NC(=O)COc1ccccc1` is -0.08%; for `CCC(C)[C@H](NC(=O)[C@@H]1Cc2c([nH]c3ccccc23)C2c3ccccc3C(=O)N21)C(=O)NCC1CCCO1` (stereo not given in full) it is 0.06%; for `C=CCOC(=O)C1=C(C)Nc2nc3ccccc3n2C1c1ccncc1` (stereo not given) it is -21.4%.

For `O=C(CN1CCOCC1)N/N=C/c1c(O)ccc2ccccc12`, the inhibition is 14.4%. The figure for `Cc1ccc2cc(/C=N/NC(=O)CN3CCCCC3)c(Cl)nc2c1` is 1.44%. On to `O=C(CN1CCCc2ccccc21)N/N=C/c1c(O)ccc2ccccc12`, for which the inhibition was -3.7%. The figure for `Cc1cccc(/C=N/NC(=O)CN2CCCCCCC2)c1` is 5.95%. The figure for `COc1cc2oc3ccccc3c2cc1N(CC(=O)N(C)C)S(=O)(=O)c1ccc(C)cc1` is 1.98%.

As to `CCCCc1nnc(NC(=O)c2ccc(OCc3c(C)noc3C)cc2)s1`, the inhibition is 3.77%.

On to `CCOC(=O)N1CCN(C(=O)c2ccc3c(Cl)c4c(nc3c2)CCCC4)CC1`, for which the inhibition was -2.68%. The figure for `CSCC[C@H](NC(=O)OC(C)(C)C)C(=O)N1CCC(C(=O)N[C@@H](C)C(=O)NC(C)c2ccccc2)CC1` (stereo not given in full) is 4.49%; for `CCc1ccc(CN(C)C(=O)c2ccc3c(=O)n4c(nc3c2)CCC4)cc1` it is -7.99%. As to `COc1cccc2c1C(=O)c1c(O)c3c(c(O)c1C2=O)C[C@](O)(C(C)=O)C[C@H]3O[C@@H]1C[C@@H](N)[C@@H](O)[C@@H](C)O1`, the inhibition was 24.5%. The figure for `COc1cccc2c1C(=O)c1c(O)c3c(c(O)c1C2=O)C[C@@](O)(C(=O)CO)C[C@@H]3OC1CC(N)C(O)C(C)O1` (stereo not given in full) is 15%; for `COc1cccc2c1C(=O)c1c(O)c3c(c(O)c1C2=O)CC(O)(C(C)=O)CC3OC1CC(O)C(O)C(C)O1` (stereo not given) it is 20.6%. The figure for `COc1cccc2c1C(=O)c1c(O)c3c(c(O)c1C2=O)C[C@@](O)(C(=O)CO)C[C@@H]3O[C@H]1C[C@H](N)[C@H](O)[C@H](C)O1` is 20.3%; for `COc1cccc2c1C(=O)c1c(O)c3c(c(O)c1C2=O)CC(O)(C(=O)CO)CC3OC1CC(N(C)C)C(O)C(C)O1` (stereo not given) it is 18.7%; for `C/C(=N\NC(=O)c1ccc(Cl)c(Cl)c1)c1cccc(NC(=O)C(C)C)c1` it is -0.88%. The figure for `COc1cccc2c1C(=O)c1c(O)c3c(c(O)c1C2=O)CC(O)(C(C)=O)CC3OC1CC(N(C)C)C(O)C(C)O1` (stereo not given) is 19.1%; for `CCCCC(=O)OCC(=O)C1(O)Cc2c(O)c3c(c(O)c2C(OC2CC(NC(=O)C(F)(F)F)C(O)C(C)O2)C1)C(=O)c1c(OC)cccc1C3=O` (stereo not given) it is 14.4%.

For the molecule `COC(=O)CC1=C(C(=O)OC)C(c2ccc3c(c2)OCO3)C(C#N)=C(N)O1` (stereo not given), the inhibition is -5.88%.

For the molecule `Cc1cc(C)c(NC(=O)c2ccc(CN3CCc4ccccc4C3)cc2)c(C)c1`, the inhibition was 12.4%. The figure for `COc1ccccc1/C=C/C=C1\Oc2c(ccc(O)c2CN2CCN(CCO)CC2)C1=O` is 6.54%.

With `CC(C)n1cc(C#N)c(N)n1`, the inhibition is -24.1%. The figure for `Cc1ccc2c(CN3CCCCC3C)cc(=O)oc2c1C` (stereo not given) is -6.02%; for `O=C(COC(=O)c1cccc(O)c1)Nc1ccc(Cl)cc1C(=O)c1ccccc1` it is -7.75%. The figure for `CSC1=NCCN1C(=O)c1c(-c2c(F)cccc2Cl)noc1C` is -23.1%.

With `Cc1ccc(C2C(N)C(=O)N2c2ccc(C)cc2)cc1` (stereo not given), the inhibition is -20.6%.

In the case of `Cc1ccc(NC(=O)CN(C)C(=O)Cc2ccc(Cl)c(Cl)c2)cc1`, the inhibition was 9.85%. The figure for `Cc1ccc(S(=O)(=O)NNC(=O)c2cnn(-c3ccc(Cl)cc3)c2C(F)(F)F)cc1` is -16.4%.
